Drawing on PubChem BioAssay (NCI), this text covers growth inhibition for 18 molecules.

The panel holds about 79,000 compounds, 15% with a hit somewhere; the sample as a whole holds those more often. Values without a mark were called inactive. Activity calls are given as the source filed them. No stated cut-off is given here; in the data, active means growth inhibition above about 70%; inactive means the rest.

This test is described as follows: NCI Yeast Anticancer Drug Screen. Data for the cln2 rad14 strain (AID 165).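 Further: 0% = growth equal to vehicle treated cultures.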 Particulars: S. cerevisiae cln2 rad14 strain, at 50.0 µM, hits give high values. The essentials:
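Strain: cln2 rad14 yeast, altered in cell cycle control and DNA damage repair. Read-out: growth inhibition vs vehicle.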
Regarding `CN(CCc1ccccn1)C(=S)N/N=C/c1ccccn1`, the growth inhibition is 89.7% (active).
As for `CC(C)CC(C)N=C1CC2CCC1(C)C2(C)C` (stereo not drawn), the figure is -14.2%.
`COC1OC(OC)c2cc([N+](=O)[O-])ccc21` (stereo not drawn): the growth inhibition is 23.2%.
As for `CCC(=O)c1ccc(OC(=O)Nc2ccc(Cl)cc2[N+](=O)[O-])cc1`, the figure is -0.75%; as for `CCCCCCC(=O)CC1(C(=O)OC)NC(=S)NC(=O)C1C#N` (stereo not drawn), -0.75%.
The same measure for `CCCCCC[N+]12CC=C3COC(=O)C(C)(O)C(C)(O)C(C)C(=O)OC(CC1)C32` (stereo not drawn): 13.7%; for `Cc1cc(C)[n+](C)c(/C=C/c2ccc([N+](=O)[O-])cc2)n1`: 27.8%.
As for `CC1(c2ccccc2)SCCS1`, the figure is -34.3%; as for `COC(=O)c1ccc(O)c(CN(C)C)c1`, 3.4%; as for `Cc1ccc(CO)cc1`, -5.6%.
`NC(=S)N/N=C/c1ccccc1S(=O)(=O)O`: the growth inhibition was -16.2%.
As for `NC(=O)C(F)(F)C(F)(F)C(N)=O`, the figure is -51.6%; as for `COc1ccc(SC(N(C)C)=[N+](C)C)cc1`, 11.4%.
The same measure for `CCCCc1c(O)nc(NCCCC(N)C(=O)O)[nH]c1=O` (stereo not drawn): -28.9%; for `CN(C)CCC(O)(c1ccccc1)C(O)(CCN(C)C)c1ccccc1` (stereo not drawn): -8.85%.
The same measure for `Oc1ccc2ccccc2c1-c1c(OC(c2ccccc2)c2ccccc2)ccc2ccccc12`: -29.4%; for `CN1CCC(C[CH2][Sn]([c]2ccccc2)([c]2ccccc2)[c]2ccccc2)CC1`: 63%; for `O=C(c1c(F)c(F)c(F)c(F)c1F)n1c(=O)[nH]c2ccccc21`: -12.1%.
